Assay outcomes (PubChem)
An excerpt weighted towards active compounds, which were near 12% of everything screened.
JMJD2A Tudor: inhibitors of human JMJD2A Tudor domain; AlphaScreen JMJD2A-Tudor / H3K4me3 peptide binding; O75164; actives 4.4% (n = 390,000); Potency, µM (highest dose often 114 µM), for the others: at the highest dose activity change, negative = inhibition, most hits filed as inhibitors; also: % is scaled to controls: 0 for no effect and ±100 for the full control effect; nearly all actives have a fitted effect of over 50% in size
G9a block: G9a (human) methyltransferase inhibition | actives 8.8% (n = 350,000) | Q96KQ7 | Potency, µM (highest dose often 102 µM), for inactives: at the highest dose activity, negative = inhibition, hits mostly inhibitors | G9a H3K9 monomethylation, AlphaScreen, 2 h; also: % is scaled to controls: 0 for no effect and ±100 for the full control effect; nearly all actives have a fitted effect of over 75% in size
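G9a (20 nM) was preincubated 15 min with compound, then reacted 2 h at room temperature with 500 nM biotin-H3K9 peptide and 20 µM SAM. Monomethyl-H3K9 detected by AlphaScreen using anti-H3K9me1 antibody.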
Sfp PPTase inh: Sfp phosphopantetheinyl transferase inhibition; Q9F4F7; Biochemical Sfp PPTase activity, qHTS; Potency, µM, inactives show largest response in the series, negative = inhibition, hits mostly inhibitors; actives 3.5% (n = 310,000);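 also: the enzyme is Sfp with the accession as filed and its product quenches rhodamine fluorescence; 0% = enzyme reaction without inhibitor and -100% = no enzyme wells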
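Reaction rates are the 30-min fluorescence difference (ex 525, em 598 nm) in wells containing 15 nM Sfp, 5 uM rhodamine-CoA and 12.5 uM BHQ-2-YbbR at pH 7.6 with 10 mM MgCl2.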
BAZ2B inh: inhibitors of human BAZ2B bromodomain; actives 4.4% (n = 360,000); Potency, µM (series often up to 114 µM), inactives show at the highest dose activity change, negative = inhibition, actives largely listed as inhibitors; Q9UIF8; AlphaScreen BAZ2B-H3K14Ac peptide displacement; also: % is scaled to controls: 0 for no effect and ±100 for the full control effect; nearly all actives have a fitted effect of over 60% in size
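Inhibition is scored as reduced AlphaScreen emission. The BAZ2B/b-H3(5-23)K14Ac complex (50 nM each) in PBS pH 7.4, 0.01% Tween-20 meets compound (up to 110 uM) for 30 min at RT before bead addition.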
HP1b chromo inh: blocks HP1-beta chromodomain binding to methylated histone tails; P83916; AlphaScreen HP1-beta / biotin-H3K9me3 peptide binding; Potency, µM (doses to about 114 µM), inactives show top-dose activity change, negative = inhibition, most hits filed as inhibitors; actives 0.56% (n = 390,000); AID 540317; also: nearly all actives have a fitted effect of over 70% in size
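AlphaScreen: HP1-beta (50 nM) preformed 30 min with biotin-H3(1-18)K9me3 peptide (50 nM) in PBS pH 7.4, 0.01% Tween-20. Compound added for 30 min at RT, then streptavidin donor/nickel chelate acceptor beads (10 ug/mL) for 30 min.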
PLK1 PBD inh: blocks phosphopeptide binding to human PLK1 polo-box domain; P53350; actives 2.8% (n = 360,000); Plk1 PBD binding of FITC phosphopeptide, fluorescence polarization; Potency, µM, for inactives: max response, negative = inhibition, most hits filed as inhibitors; AID 720504; also: series mostly up to about 57 µM; % is scaled to controls: 0 for no effect and ±100 for the full control effect; nearly all actives have a fitted effect of over 65% in size
Numbers without * were called inactive; ? = inconclusive; . = not tested or not shown; [ ] = another dose, or the depositor's remark. Calls follow the shape of the dose curve; as a rule, active = well fitted curve in the direction sought with a large enough effect; inconclusive = small, poorly fitted or top-dose-only effect, or another doubt; inactive = no such curve, though single readings can be large; an effect the other way counts as inactive or inconclusive. Potency is read from the fitted curve at half-maximal effect.

SMILES	JMJD2A Tudor	G9a block	Sfp PPTase inh	BAZ2B inh	HP1b chromo inh	PLK1 PBD inh
CC(=O)NC(=S)NNC(=O)CCc1ccccc1	?	8.9µM*	?	-2%	7%	?
C=CCn1c(CCC(O)COCCCCC)n[nH]c1=S (stereo not given)	20µM*	28µM*	?	-20%	-14%	-11%
O=C(CSc1ccccn1)Nc1ccc2ccccc2c1	.	38%	-12%	6%	.	.
CCCN1C(=O)/C(=C/c2nc3ccccc3c(=O)[nH]2)c2ccccc21	?	?	-31%	?	?	-11%
NS(=O)(=O)c1ccc(CNC(=O)CCCSc2ccccc2)cc1	?	-42%	9%	1%	-9%	30µM*
COc1ccccc1NC(=O)Cc1noc(CSc2nnc(C)n2C)n1	-18%	6%	18%	-3%	29%	-4%
CN(Cc1nc2ccccc2n1C)S(=O)(=O)c1ccc(F)cc1	-12%	11%[59 µM]	4%	-3%	48%	-4%
CC(=S)c1c(C)cc2cc(C)ccn12	25µM*	?	?	10µM*	22µM*	?
O=C(OCc1ccccc1)/C(=C(\O)c1ccccc1Br)c1ccc(-c2ccccc2)cn1	-8%	-4%[2.33 µM]	.	56µM*	80%	1%
O=C(NS(=O)(=O)c1ccccc1)c1ccccc1O	23%[11.4 µM]	7%[12.7 µM]	-8%	-1%	19%	24µM*
Cc1csc(NC(=O)c2cccc([N+](=O)[O-])c2C(=O)O)n1	-12%	-12%[0.501 µM]	11%	-8%	31%	-11%
CCOc1cccc(/C(O)=C2/C(=O)C(=O)N(Cc3ccco3)C2c2ccncc2)c1 (stereo not given)	?	45µM*	-26%	?	42%	-16%
COc1ccc(CCNC(=O)CSc2nnc(-c3ccco3)c(-c3ccco3)n2)cc1OC	.	8.9µM*	20µM*	45µM*	.	.
Cc1ccccc1C(=O)NCC(=O)OC(C)C(=O)Nc1cccc(S(=O)(=O)N2CCOCC2)c1 (stereo not given)	-6%	-38%[59 µM]	.	7%	37%	-2%
c1csc(CNCCCN2CCOCC2)c1	-10%	?	17%	-8%	24%	-4%
O=[N+]([O-])c1ccccc1CSc1ccccn1	-15%	50µM*	-2%	-2%	-13%	?
Cc1ccc(CS(=O)(=O)c2ncc(Cl)c(C(=O)Nc3ccc(OC(F)F)cc3)n2)cc1	?	.	-20%	-29%	-22%[57 µM]	21µM*
COC(=O)CN1CC(=O)N(c2ccccc2)C1=S	-10%	9%[59 µM]	-8%	-2%	-18%	?
COc1ccc(C(=O)NN2CC(O)=C(c3nc4ccccc4n3C)C2=N)cc1OC	4.5µM*	15%	-4%	-8%	23%	3%
CCCC(c1nnnn1Cc1ccc(OC)cc1)N1CCC(C(N)=O)CC1 (stereo not given)	-18%	71µM*	18%	?	28%	-2%
CCN1CCN(c2ccc(S(=O)(=O)N3CCCCC3)cc2NC(=O)COc2ccc(Cl)cc2)CC1	?	5µM*	.	?	-19%	6%
COc1cccc(C(=O)NCC(=O)OCc2cc(=O)n3nc(C)sc3n2)c1	-26%	3%[59 µM]	.	-2%	79%	.
CCC(=O)Nc1cc(C)c(O)c(-c2nc3ncccc3o2)c1	-13%	-8%[59 µM]	.	5%	9%	.
O=C1/C(=C/c2cccs2)NC(=S)N1C1CC1	40µM*	40µM*	-3%	-33%	14%	-23%
Cc1ccc(Sc2ncccc2COC(=O)Nc2ccccc2)cc1	21%	3%[59 µM]	9%	20%	62%	-7%
SMILES	JMJD2A Tudor	G9a block	Sfp PPTase inh	BAZ2B inh	HP1b chromo inh	PLK1 PBD inh
Cc1ccc(-c2cc(-c3ccc(F)cc3)c(C#N)c(N)n2)o1	40µM*	8.9µM*	?	-26%	16%	?
CCc1c(C)sc(NC(=O)c2cc(-c3ccc(OC)c(OC)c3)on2)c1C#N	-6%	7.9µM*	11%	3%	?	-13%
Cc1ccc(C)c(-n2cc(-c3ccc(Cl)cc3)nc2SCC(=O)NC2CCS(=O)(=O)C2)c1 (stereo not given)	?	45µM*	8%	?	-16%	7%
O=C(OCc1cc2ccccc2[nH]c1=O)c1ccco1	-9%	-1%[12.7 µM]	-10%	1%	25%	1%
OCCCc1nc2n(n1)C(c1cccs1)C=C(c1ccccc1)N2 (stereo not given)	.	40µM*	?	-33%	.	.
CC(C)(C)C(=O)NC(=S)Nc1cc(C(=O)O)ccc1Cl	-7%[11.4 µM]	-1%[12.7 µM]	5%	-1%	67%	-24%
O=C(NCc1ccccc1Cl)c1cnc2sc(N3CCOCC3)nn2c1=O	-5%	-17%[59 µM]	.	-3%	16%	.
C[C@@H]1CC[C@@]2(OC1)OC1CC3C4CC=C5CC(O)CCC5(C)C4CCC3(C)C1[C@@H]2C (stereo not given in full)	.	.	1%	.	.	.
CC1CCN(c2cc3c(cc2F)c(=O)c(S(=O)(=O)c2cccc(Cl)c2)cn3Cc2ccccc2)CC1	-19%	0%[59 µM]	.	-1%	16%	.
O=C(CCl)N(CCc1ccccc1)CCc1ccccc1	11%	-10%	3%	0%	50%	-7%
COc1ccc(C(c2oc(CO)cc(=O)c2O)c2oc(CO)cc(=O)c2O)cc1OC	?	20µM*	-33%	50µM*	43%	4%
CC[C@H](C)[C@H]1CNC(=O)C(=O)N1CC1CCN(CCc2ccc(Cl)c(Cl)c2)CC1	-14%	.	.	.	58%	-7%
CCc1ccc(C(=O)NNC(=S)Nc2ccc(S(N)(=O)=O)cc2)s1	-2%[11.4 µM]	7.9µM*	21%	-2%	15%	-16%
c1ccc(CSc2ncn[nH]2)nc1	-7%	45µM*	10%	-27%	0%	-21%
CC(C)C[C@H](NC(=O)[C@H](CCCCN)NC(=O)[C@H](CCC(N)=O)NC(=O)[C@H](Cc1cnc[nH]1)NC(=O)[C@H](Cc1cnc[nH]1)NC(=O)[C@@H](N)C(C)C)C(=O)N[C@H](C(=O)N[C@@H](Cc1ccccc1)C(=O)N[C@@H](Cc1ccccc1)C(=O)N[C@@H](C)C(=O)N[C@@H](CCC(=O)O)C(=O)N[C@@H](CC(=O)O)C(=O)N[C@H](C(=O)NCC(=O)N[C@@H](CO)C(=O)N[C@@H](CC(N)=O)C(=O)N[C@@H](CCCCN)C(=O)O)C(C)C)C(C)C	.	.	31%	.	.	.
CCOC(=O)C1CCN(C(=O)c2cc3ccc4cccnc4c3[nH]2)CC1	-15%	-24%[59 µM]	.	6%[57.1 µM]	29%	.
CC1CN(C(=O)CCC(=O)Nc2cc(F)ccc2F)c2ccccc2S1 (stereo not given)	-19%	7%[59 µM]	.	-13%	10%	.
O=C(c1nc[nH]c1C(=O)N1CCc2ccccc2C1)N1CCc2ccccc2C1	-1%	20%[2.33 µM]	.	4%	52%	5%
